FBW7 act = human FBW7 E3 ligase activation, primary screen. normalized activity (activation), % at 26.1 µM. 650,000 tested, 0.13% active. AlphaScreen FBW7–phospho-cyclin E peptide binding, activator screen; in the data active = normalized activity above about 1.9%;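 note: purified mutant Fbw7 with reduced substrate affinity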
GPR151 ag = activates the human receptor GPR151 | Q8TDV0 | PathHunter beta-arrestin GPR151 cells, luminescence | activation, % at 11.2 µM | 650,000 tested, 1% active; in the data active = activation above about 4.9%;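 note: 0% = median of compound wells and 100% = cells with positive control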
TEAD-YAP block = TEAD-YAP interaction inhibition | HEK-TIYL cells, TEAD-Gal4/YAP UAS-luciferase luminescence | inhibition, % at 9.12 µM | 640,000 tested, 1.4% active | AID 1259422; in the data active = inhibition above about 32%;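 note: 0% = median of test compound wells and 100% = reference inhibitor wells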
MITF inh = blocks human microphthalmia-associated transcription factor. O75030. AlphaScreen MITF homodimerization, bead proximity signal. inhibition, % at 2.6 µM. 650,000 tested, 0.91% active. AID 1259374; in the data active = inhibition above about 50%;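 note: 0% = vehicle wells with protein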
Target sequence (O75030 whole entry, looked up): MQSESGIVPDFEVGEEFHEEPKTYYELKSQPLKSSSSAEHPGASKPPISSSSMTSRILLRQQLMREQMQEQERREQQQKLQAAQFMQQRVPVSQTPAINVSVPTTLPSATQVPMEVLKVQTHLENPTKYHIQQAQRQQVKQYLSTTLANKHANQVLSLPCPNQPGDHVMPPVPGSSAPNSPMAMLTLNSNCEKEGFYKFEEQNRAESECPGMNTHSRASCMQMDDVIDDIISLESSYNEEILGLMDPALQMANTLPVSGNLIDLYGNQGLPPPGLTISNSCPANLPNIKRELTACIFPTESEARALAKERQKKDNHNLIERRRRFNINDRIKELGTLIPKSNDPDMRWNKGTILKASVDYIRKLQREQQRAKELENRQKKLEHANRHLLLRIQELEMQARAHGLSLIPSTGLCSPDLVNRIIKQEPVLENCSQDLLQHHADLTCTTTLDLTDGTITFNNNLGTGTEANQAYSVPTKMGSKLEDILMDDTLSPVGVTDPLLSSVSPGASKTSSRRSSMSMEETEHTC
Active calls of the source: *. Hits are enriched below; roughly 3.5% of the tested compounds scored in any of these assays.

Screening CC[n+]1ccc(/C=C2\C=Cc3cc(C)ccc3N2C)cc1 returned FBW7 act 0.0, GPR151 ag -0.4, TEAD-YAP block 58.5* and MITF inh 19.9.
CCC(=O)NC(c1ccc(OC)cc1)c1cc([N+](=O)[O-])c2cccnc2c1O (stereo not drawn) was read as FBW7 act -0.7, GPR151 ag -2.0, TEAD-YAP block -2.9 and MITF inh 55.1*.
Cc1ccnc(NC(=S)NC(=O)c2ccccc2)c1 was read as FBW7 act 0.1, GPR151 ag 0.6, TEAD-YAP block 33.8* and MITF inh -3.4.
For N=C1c2ccccc2CN1CC(=O)c1ccc2c(c1)OCCO2 the results were FBW7 act -0.1, GPR151 ag -7.3, TEAD-YAP block 77.5* and MITF inh 2.1.
Screening CCOCCCn1c(C)cn2c3c(=O)[nH]c(=O)n(C)c3nc12 returned FBW7 act -0.1, GPR151 ag 0.7, TEAD-YAP block -6.3 and MITF inh -8.7.
For COc1ccc(/C=C2\SC(=Nc3cc(C)cc(C)c3)NC2=O)c(OC)c1 the results were FBW7 act -0.5, GPR151 ag 0.0, TEAD-YAP block 57.2* and MITF inh 0.2.
`CCOc1cccc(CN2CCC(C(=O)N3CCN(Cc4ccccc4)CC3)CC2)c1O` gave FBW7 act 0.0, GPR151 ag 3.5, TEAD-YAP block 7.0 and MITF inh 39.4.
Screening CC(NC(=O)CNC(=S)N(Cc1ccc(F)cc1)C1CCCCC1)c1ccccc1 (stereo not drawn) returned FBW7 act -0.1, GPR151 ag -0.3, TEAD-YAP block 17.4 and MITF inh 2.0.
CCc1nc(N2CCC(C(N)=O)CC2)c2oc3ccccc3c2n1 was read as FBW7 act 0.3, GPR151 ag -1.7, TEAD-YAP block -1.5 and MITF inh -17.3.
Screening CN(Cc1ccccc1)C1CCN(Cc2ccccn2)CC1 returned FBW7 act -0.1, GPR151 ag 4.0, TEAD-YAP block 7.1 and MITF inh 41.3.
`Cc1ccc(-c2cc(C(=O)N3CCN(c4ccccc4)CC3)c3ccccc3n2)s1` gave FBW7 act 0.0, GPR151 ag -0.3, TEAD-YAP block 48.6* and MITF inh -5.4.
Screening CCNc1nccc(NCc2cccc(C(F)(F)F)c2)n1 returned FBW7 act 0.0, GPR151 ag 1.2, TEAD-YAP block 37.2* and MITF inh -2.8.
`NC(=O)c1ccc(-c2nc(NCc3nc4ccccc4[nH]3)c3ncn(-c4ccsc4)c3n2)cc1` gave FBW7 act 0.3, GPR151 ag 1.4, TEAD-YAP block 82.9* and MITF inh 17.5.
Cc1ccsc1C(=O)C1CCCN(Cc2ccc(N3CCNC3=O)cc2)C1 (stereo not drawn) was read as FBW7 act 0.2, GPR151 ag -0.1, TEAD-YAP block 35.5* and MITF inh -18.9.
For O=C(c1ccco1)N1CCCC(c2nc(-c3ccncc3)ncc2-c2ccccc2)C1 (stereo not drawn) the results were FBW7 act -0.1, GPR151 ag 0.0, TEAD-YAP block 5.2 and MITF inh 17.4.
COCCCNc1c(-c2ccc(Cl)cc2)c(=O)c1=O was read as FBW7 act 0.0, GPR151 ag -1.2, TEAD-YAP block 48.4* and MITF inh -4.9.
COc1ccc2c(c1)OC(C)CN(CC(=O)NCCCc1cccnc1)C2 (stereo not drawn) was read as FBW7 act 0.0, GPR151 ag -0.8, TEAD-YAP block -10.0 and MITF inh -14.3.
Screening CC(=O)C1=C(c2ccc([N+](=O)[O-])cc2)N(C(C)=O)n2cnnc2S1 returned FBW7 act -0.1, GPR151 ag 0.8, TEAD-YAP block 32.1* and MITF inh -6.3.
Screening Cc1cc(S(=O)(=O)O)c(C(C)C)cc1N returned FBW7 act 4.1*, GPR151 ag -1.4, TEAD-YAP block 8.2 and MITF inh 21.6.
For Cc1ccc(CNc2nc3ccccc3s2)s1 the results were FBW7 act 0.1, GPR151 ag 1.4, TEAD-YAP block 65.9* and MITF inh -0.2.
For COc1ccc(C(C)(C)C)cc1NC(=O)COC(=O)c1ccc([N+](=O)[O-])s1 the results were FBW7 act 0.1, GPR151 ag -1.2, TEAD-YAP block -2.0 and MITF inh 24.5.
O=C(Cn1nnc2ccccc21)N/N=C\c1ccc(Cl)c(Cl)c1 was read as FBW7 act 0.0, GPR151 ag 0.3, TEAD-YAP block 3.3 and MITF inh 15.2.
Screening COc1ccc(C2=NN(c3nc(C)c(C(C)=O)s3)C(c3ccco3)C2)cc1 (stereo not drawn) returned FBW7 act 0.0, GPR151 ag -1.6, TEAD-YAP block -33.4 and MITF inh -19.4.
For CC(=O)N1CCN(Cc2ccc3c(c2)CN(Cc2c(C)nn(C)c2Cl)CCO3)CC1 the results were FBW7 act 0.2, GPR151 ag -0.2, TEAD-YAP block 11.8 and MITF inh 8.2.
For CCCN1CCN(S(=O)(=O)c2c(C)noc2C)CC1 the results were FBW7 act 0.1, GPR151 ag -0.4, TEAD-YAP block 7.6 and MITF inh 5.3.
`CCN(CC)S(=O)(=O)c1cc(C(=O)Nc2cccc(O)c2)ccc1C` gave FBW7 act 0.1, GPR151 ag -2.5, TEAD-YAP block 85.2* and MITF inh 4.7.
Screening O=Cc1ccc(OCC(=O)Nc2ccc(F)cc2)c(Br)c1 returned FBW7 act 0.1, GPR151 ag -1.5, TEAD-YAP block -9.1 and MITF inh 6.5.
`COc1ccccc1-c1nnc(SCC(=O)Nc2ccc(Br)cn2)o1` gave FBW7 act 0.1, GPR151 ag 0.6, TEAD-YAP block 34.1* and MITF inh 4.3.
`CCC(C)C(=O)N1CCCC(c2nc(-c3cccc(OC)c3)no2)C1` (stereo not drawn) gave FBW7 act -0.1, GPR151 ag -1.5, TEAD-YAP block 61.4* and MITF inh -4.3.
COC(=O)CSc1nc(-c2ccco2)cc(C(F)(F)F)c1C#N was read as FBW7 act 2.0*, GPR151 ag -0.9, TEAD-YAP block 10.8 and MITF inh -0.3.
Screening COc1cccc(Nc2nc(N3CCN(CCO)CC3)nc3c2cnn3C)c1 returned FBW7 act 0.2, GPR151 ag 1.9, TEAD-YAP block 41.0* and MITF inh 9.9.
For COc1cccc(C(=O)/C=C/Nc2ccccc2OC)c1 the results were FBW7 act 0.1, GPR151 ag -6.5, TEAD-YAP block 64.0* and MITF inh 2.0.
`COc1ccc(NC(C)=O)cc1S(=O)(=O)N(CCC#N)CCN1CCOCC1` gave FBW7 act -0.2, GPR151 ag 1.7, TEAD-YAP block -3.6 and MITF inh 13.6.
`COc1ccc(C(=O)NC(=S)Nc2cccc(OC)c2)cc1` gave FBW7 act -0.1, GPR151 ag -0.1, TEAD-YAP block -56.1 and MITF inh -16.3.
`CCCCOC(=O)CSC1=C(C#N)C(c2ccccc2)CC(=O)N1` (stereo not drawn) gave FBW7 act 0.0, GPR151 ag 1.6, TEAD-YAP block 44.6* and MITF inh 13.0.
For COc1ccc2[nH]c(C)cc(=O)c2c1 the results were FBW7 act 0.1, GPR151 ag 0.6, TEAD-YAP block 10.7 and MITF inh 12.1.

Source: PubChem (The Scripps Research Institute Molecular Screening Center)
